This note sets out measurements from PubChem BioAssay.

Molecules are shown by their SMILES. Values without a mark were called inactive. No rule for the calls is given here.

The test deals with Aerobactin synthetase IucA (Klebsiella pneumoniae hvKP1). Kind of test: Biochemical IucA enzyme inhibition primary screen of the Spectrum library (AID 1346200).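 Also: 100% = wells without compound and 0% = wells lacking enzyme.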 The note with it: malachite green pyrophosphate, A620, at 8 µM, stronger effect = lower value.
As for `C[C@@H]1O[C@@H](OC[C@H]2OC(Oc3c(-c4ccc(OCCO)c(OCCO)c4)oc4cc(OCCO)cc(O)c4c3=O)[C@H](O)[C@@H](O)[C@@H]2O)[C@H](O)[C@H](O)[C@H]1O` (some centres undefined), the activity remaining is 121%.

As to `NC(=O)c1ccc[n+]([C@@H]2O[C@H](COP(=O)([O-])OP(=O)(O)OC[C@H]3O[C@@H](n4cnc5c(N)ncnc54)[C@H](OP(=O)(O)O)[C@@H]3O)[C@@H](O)[C@H]2O)c1`, the activity remaining was 101%. For `COc1ccc(CCN2CCC(Nc3nc4ccccc4n3Cc3ccc(F)cc3)CC2)cc1`, the activity remaining was 124%. In the case of `OC[C@H]1OC([S-])[C@H](O)[C@@H](O)[C@@H]1O.[Au+]` (some centres undefined), the activity remaining is 109%. For the molecule `COc1ccc(-c2coc3c(O)c(OC)ccc3c2=O)cc1`, the activity remaining was 115%. In the case of `CC(C)=CCC/C(C)=C/CC/C(C)=C/CC/C(C)=C/CC/C(C)=C/CC/C(C)=C/CC/C(C)=C/CC/C(C)=C/CC/C(C)=C/CO` it was 105%; in that of `COc1ccc(-c2oc3cc(OC)c(OC)c(OC)c3c(=O)c2OC)cc1`, 115%.

Regarding `CC(=O)Oc1cc2c(c(C)c1OC(C)=O)CC1OC13[C@@]2(C)CC[C@@]1(C)C2C[C@](C)(C(=O)O)CC[C@]2(C)CC[C@]31C` (some centres undefined), the activity remaining was 101%.

In the case of `C[C@]12C=CC(=O)C=C1CCC1C3C[C@@H](O)[C@](O)(C(=O)CO)[C@@]3(C)C[C@H](O)[C@@]12F` (some centres undefined), the activity remaining is 125%. Turning to `C#C[C@]1(O)CCC2C3CCC4=CC(=O)CC[C@@H]4C3CC[C@@]21C` (some centres undefined), the activity remaining is 108%. Regarding `CC(=O)C1CCC2C3CC(=O)C4=CC(=O)CCC4(C)C3CCC12C` (centres undefined), the activity remaining is 98.9%.

`OCc1ccccc1O`: the activity remaining was 115%. For the molecule `CN1C(CC(=O)c2ccccc2)CCCC1CC(O)c1ccccc1` (centres undefined), the activity remaining is 108%. Take `CCOC(=O)c1c(C)cc(O)c(C=O)c1O`: the activity remaining is 97.7%. As to `NC(N)=N/N=C\c1c(Cl)cccc1Cl`, the activity remaining was 97%. Take `OC[C@H]1O[C@@H](O[C@H]2[C@H](O)[C@@H](O)[C@@H](O)O[C@@H]2CO)[C@H](O)[C@@H](O)[C@@H]1O`: the activity remaining was 107%. The result for `CC[C@@]1(O)C(=O)OCc2c1cc1n(c2=O)Cc2cc3cc(O)ccc3nc2-1` reads 117%; that for `NC1(C(=O)O)CCCC1`, 117%; that for `C=C1CCC(OC(C)=O)/C(C)=C/C[C@@H]2[C@@H]1CC2(C)C` (some centres undefined), 103%. For `COC(=O)c1c(C)cc(O)cc1O`, the activity remaining is 89.5%. The result for `CC(C)(C)NC[C@@H](O)COc1nsnc1N1CCOCC1` reads 99.4%; that for `Cc1cc(=O)c2c(O)c(C)c(O)cc2o1`, 108%. In the case of `CC/C(=C(/CC)c1ccc(O)cc1)c1ccc(O)cc1` it was 104%; in that of `N=c1ccn2c(n1)O[C@@H]1C2O[C@H](CO)[C@H]1O` (some centres undefined), 105%; in that of `C[C@@H]1O[C@@H](O[C@H]2[C@H](Oc3cc(O)c4c(=O)cc(-c5ccc(O)cc5)oc4c3)O[C@H](CO)[C@@H](O)[C@@H]2O)[C@H](O)[C@H](O)[C@H]1O`, 90.6%.

With `CN(C)CCc1c[nH]c2ccc(C[C@H]3COC(=O)N3)cc12`, the activity remaining is 112%. For the molecule `CC(=O)O[C@H]1CC[C@@]2(C)C(C[C@@H](OC(C)=O)[C@@]3(C)C4=CC(=O)O[C@@H](c5ccoc5)[C@]4(C)CCC23)C1(C)C` (some centres undefined), the activity remaining is 89.5%. Regarding `N#Cc1ccc2c(c1)N(CCCN1CCC(O)CC1)c1ccccc1S2`, the activity remaining is 111%. The result for `COc1ccccc1OCC(O)COC(N)=O` (centres undefined) reads 108%; that for `COc1cc(NS(=O)(=O)c2ccc(N)cc2)ncn1`, 92.3%; that for `COc1c(O)cc2oc3cc(O)c(CC=C(C)C)c(O)c3c(=O)c2c1CC=C(C)C`, 93%.

In the case of `CC(=O)Oc1ccc2c(c1OC(C)=O)OCC1(O)Cc3c(cc(OC(C)=O)c(OC(C)=O)c3OC(C)=O)C21` (centres undefined), the activity remaining is 111%. Take `CO[C@H]1C[C@H](O[C@H]2[C@H](C)[C@@H](OC3O[C@H](C)C[C@H](N(C)C)[C@H]3OC(C)=O)[C@@H](C)C[C@]3(CO3)C(=O)[C@H](C)[C@@H](OC(C)=O)[C@@H](C)[C@@H](C)OC(=O)[C@@H]2C)O[C@@H](C)[C@@H]1OC(C)=O` (some centres undefined): the activity remaining was 116%.

`CC(C)c1c(C(=O)c2ccccc2)c(-c2ccccc2)c(-c2ccc(F)cc2)n1CC[C@@H](O)C[C@@H](O)CC(=O)O`: the activity remaining was 116%.
